Hits are enriched below; roughly 3.2% of the tested compounds scored in any of these assays.
Y pestis TopoI: Yersinia pestis topoisomerase I inhibitors, primary screen, biochemical, cleavage product accumulation, plate reader, single point. Y. pestis Topo-I cleavage product accumulation. DNA topoisomerase I (Yersinia pestis CO92). activity, % at 10 µM. AID 504884, 2011. actives 0.064% (n = 360,000); in the data active = activity above about 50%, passing the limit was not always enough
TcdB inh: TcdB glycohydrolase inhibitors, primary screen, biochemical, single point, plate reader | Toxin B (Clostridioides difficile), P18177 | TcdB glycohydrolase enzymatic assay | inhibition, % at 9.99 µM | actives 0.24% (n = 350,000); in the data active = inhibition above about 10%
PrPC surface inh: inhibitors of human cell surface prion protein PrPC, primary screen, cell-based, TR-FRET; actives 0.43% (n = 370,000); AID 720596, 2013; TR-FRET read-out; Major prion protein (Homo sapiens), P04156; inhibition, % at 13.8 µM; in the data active = inhibition above about 24%
GDH-TPI counter: GDH-TPI coupling enzyme inhibitors, primary screen, artefact control for M. tuberculosis FBA inhibitor project, biochemical, absorbance, full deck; GDH-TPI coupled enzyme counterscreen, NADH absorbance; inhibition, % at 4.8 µM; actives 1.2% (n = 360,000); in the data active = inhibition above about 30%
Mtb FBA inh: Mtb FBA enzyme inhibitors, primary screen, biochemical, fluorescence, strain H37Rv. AID 588726, 2011. Fructose-bisphosphate aldolase (Mycobacterium tuberculosis (strain ATCC 25618 / H37Rv)), …. inhibition, % at 1 µM. purified M. tuberculosis FBA, fluorescence read-out. actives 2.3% (n = 360,000); in the data active = inhibition above about 27%
Numbers stand for hits; - = inactive; . = no result given; + = active, no number.

SMILES	Y pestis TopoI	TcdB inh	PrPC surface inh	GDH-TPI counter	Mtb FBA inh
C=CCN(c1ccccc1)S(=O)(=O)c1cccc(C(=O)OCC(=O)NCCOC)c1	-	-	-	-	-
CCc1nnc(NS(=O)(=O)c2ccc(NC(=O)/C=C/c3ccc(OC)cc3OC)cc2)s1	-	-	-	39.7	-
COc1ccc2c(c1OC)c(=O)n1c3ccc(OC(C)C(=O)NCCCN4CCOCC4)cc3c3ccnc2c31 (stereo unspecified)	-	.	.	-	153.3
COc1ccc(/C=C/C(=O)Nc2cccc(S(=O)(=O)NC3=NCCCCC3)c2)cc1	-	-	-	50.6	-
COc1ccccc1CNC(=O)C[C@@H]1C[C@@H]2c3cc(N(C)C)ccc3O[C@@H]2[C@H](CO)O1	.	-	.	.	.
Cc1ccc(-n2nc(C)c3c(C)c(CCC(=O)NC(C)c4ccccc4)c(C)nc32)cc1 (stereo unspecified)	-	-	-	-	-
C=CCOc1c(Br)cc(/C=C2\SC(=Nc3ccccc3)NC2=O)cc1OC	57.5	-	-	-	-
Cc1ccc(-c2cc(C(=O)N3CCOCC3)c3ccccc3n2)o1	-	-	-	-	120
CCOc1c2ccc(C(=O)NCc3ccco3)cc2nn1CC	-	.	-	-	39
COc1ccc(C(=O)Nc2ccc3c(c2)C(=O)N(C)[C@@H]2CC[C@H](CC(=O)NCC4CC4)O[C@@H]2CO3)cc1	.	14.9	.	.	.
CC(NC(=O)OC(C)(C)C)C(=O)Oc1ccc2ccc(=O)oc2c1 (stereo unspecified)	-	.	-	-	+
COc1cc(N2Cc3ccccc3C2)ccc1C=O	-	-	-	34	-
O=S(=O)(c1ccccc1)c1nc(-c2ccccc2)oc1N1CCOCC1	-	-	-	-	-
CNC(C(=O)c1ccccc1)C(OC)c1cccc([N+](=O)[O-])c1 (stereo unspecified)	-	20.9	-	-	-
CCOCCCn1c(=N)c(S(=O)(=O)c2ccccc2)cc2c(=O)n3cc(C)ccc3nc21	-	-	-	-	-
Cc1c(C(=O)/C=C/N(C)C)nnn1-c1ccc(Cl)c(Cl)c1	-	-	-	42.4	-
COc1ccc(/C=C/C(=O)Nc2nc(C)c(C(=O)N(C)C)s2)cc1	-	.	-	42	-
C[C@@H]1CN([C@@H](C)CO)C(=O)c2cc(NC(=O)NC3CCCCC3)ccc2O[C@@H](C)CCCCO[C@H]1CN(C)C(=O)NC1CCCCC1	.	-	.	.	.
CNC(=O)/C(C#N)=C/c1c(N2CC(C)OC(C)C2)nc2ccccn2c1=O (stereo unspecified)	-	-	-	-	124
CCCCn1c(NS(=O)(=O)c2ccc(C)cc2)c(C(=O)OCC)c2nc3ccccc3nc21	-	-	-	-	-
COc1ccc2nc(Nc3ccc4c(c3)OCO4)sc2c1	-	.	-	-	-
O=C(C[C@H]1CC[C@H]2[C@@H](COC[C@@H](O)CN2Cc2ccccc2)O1)NCCc1ccccc1	.	15	.	.	.
FC(F)(F)c1cc(-c2ccc(Cl)cc2)nc2ncnn12	-	.	-	-	142
O=C(O)c1ccc(N/N=C/c2ccc(F)c(F)c2)cc1	-	-	-	58	-
COc1ccc(OC)c(/C=N/NC(=O)CNC(=O)c2cccc3ccccc23)c1	-	-	-	-	145
SMILES	Y pestis TopoI	TcdB inh	PrPC surface inh	GDH-TPI counter	Mtb FBA inh
N/C(=N\[N+](=O)[O-])N/N=C/c1ccc(O)cc1	-	-	-	37	-
O=C(Nc1ccc(Cl)c(Cl)c1)N[C@H]1CC[C@@H](CCn2cc(C3CCCCC3)nn2)O[C@@H]1CO	.	-	.	.	.
CCCCNc1c(-c2ccc(SC(C)CC)cc2)nc2cnccn12 (stereo unspecified)	-	.	.	-	40
O=C(N/N=C/c1ccc(O)cc1)NC12CC3CC(CC(C3)C1)C2	-	19	-	-	-
O=C(NCC[C@H]1CC[C@H](NC(=O)C2CCOCC2)[C@@H](CO)O1)c1ccc(F)cc1	.	-	.	.	.
O=S1c2ccccc2-c2ccccc21	-	-	-	-	-
O=C(C1CC1)N1CCC(C(O)(c2ccccc2)c2ccccc2)CC1	-	.	-	-	-
O=C(OCn1nnc2ccccc2c1=O)c1cc2ccccc2o1	-	12.6	-	-	-
COCCNC(=O)C[C@@H]1C[C@@H]2c3cc(NC(=O)c4ccc5c(c4)OCO5)ccc3O[C@@H]2[C@H](CO)O1	.	-	.	.	.
Cc1cc(=O)n2[nH]c(C(=O)O)nc2n1	-	.	-	-	-
O=C(N[C@@H]1C=C[C@@H](CC(=O)N2CCCCC2)O[C@H]1CO)c1cccc(F)c1	.	-	.	.	.
COc1ccc(C(=O)Nc2nc(C)c(C(=O)N(C)C)s2)cc1OC	-	.	-	-	-
CCCCn1nc2cc(C(=O)NCCCCc3ccccc3)ccc2c1OCC	-	-	-	-	-
C[C@@H]1CN([C@H](C)CO)S(=O)(=O)c2ccc(C#C[C@@H](C)O)cc2O[C@H]1CN(C)CC1CCCC1	.	-	.	.	.
Cc1ccc(S(=O)(=O)N(C)C[C@H]2Oc3ccc(NS(=O)(=O)c4ccc(Cl)cc4)cc3CC(=O)N([C@@H](C)CO)C[C@@H]2C)cc1	.	-	.	.	.
O=C(N/N=C\C=C\c1ccc2c(c1)OCO2)c1cccnc1	-	-	-	54	-
NNC(=O)CCc1nc2ccc(O)cc2[nH]1	-	14	-	-	-
CC(C)(C)OC(=O)NCCC(=O)Oc1ccc2ccc(=O)oc2c1	-	.	.	-	+
CCNC(=O)C[C@H]1CC[C@@H]2[C@@H](COc3ccc(NC(=O)c4cccc(OC)c4)cc3C(=O)N2C)O1	.	10.2	.	.	.
O=C(C1CCCC1)N1CC2(C1)[C@H](c1ccccc1)[C@@H](CO)N2CCC(F)(F)F	.	-	.	.	.
C[C@H]1CCCCO[C@@H](CN(C)C(=O)Cc2ccccc2)[C@@H](C)CN([C@@H](C)CO)C(=O)c2cc(NC(=O)Cc3ccccc3)ccc2O1	.	-	.	.	.
COC(=O)C[C@H]1CC[C@@H]2[C@@H](COc3ccc(NC(=O)c4ccc(OC)cc4)cc3C(=O)N2C)O1	.	12.1	.	.	.
Cc1cc(O)c2c(C)c(CC(=O)N3CCN(C(=O)C4COc5ccccc5O4)CC3)c(=O)oc2c1 (stereo unspecified)	-	-	-	-	-
Cc1nn(C)cc1NC(=O)C[C@@H]1CC[C@@H]2[C@H](COc3ccc(NC(=O)C4CCOCC4)cc3C(=O)N2C)O1	.	-	.	.	.
CC(C)CCNC(=O)c1cn(CC(C)C)c(=O)c2c1c1ccccc1n2C	-	-	-	-	-
COc1cc2c(cc1OC)C(C1C(=O)CCCC1=O)N(C(=O)CCl)CC2 (stereo unspecified)	-	-	-	-	-
Cc1nn(-c2ccccc2)c(Cl)c1/C=N/Nc1ccc(S(=O)(=O)Nc2ccccc2C(=O)O)cc1[N+](=O)[O-]	-	.	-	47	-
COc1ccc(-c2ccc([C@H]3[C@H](CO)N4C(=O)CN(Cc5ccc(F)cc5)C[C@@H]34)cc2)cc1	.	-	.	.	.
CN(C)c1ccc(C=Nc2ccccc2)cc1	-	.	-	46	-
CCCCc1cc(=O)oc2cc(OC(C)C(=O)NCCN3CCOCC3)ccc12 (stereo unspecified)	-	-	-	-	-

High-throughput results (PubChem)
